Drawing on PubChem BioAssay (Tox21), this text covers Potency and outcome for 8 compounds.

The structures appear in SMILES notation. Values joined by “and” are separate entries in the source; they are usually repeats but may differ in a detail not shown here. Equal values may be shown once. Results filed as inconclusive are left out. A structure can be active in one record and inactive in another. Active and inactive are the calls of the source. Unless noted, calls come from the whole dose curve; as a rule, active = well fitted curve in the direction sought with a large enough effect in the repeat runs; inconclusive = weak or mixed curves; inactive = no such curve, though single readings can be large; an effect the other way counts as inactive or inconclusive.

Assay [1] is described as follows: qHTS assay to identify aromatase inhibitors - cell viability counter screen (AID 743084).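 Note: cells stimulated with testosterone during compound exposure; nearly all actives have a fitted effect of over 55% in size.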 Note: potency is the fitted concentration of half-maximal effect. A general note: qHTS replaces the single test concentration by a dilution series.
Assay [2] has as its target Aryl hydrocarbon receptor (Homo sapiens) (UniProt P35869). Put plainly: qHTS assay to identify small molecule that activate the aryl hydrocarbon receptor (AhR) signaling pathway (AID 743085).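 Note: HG2L7.5c1 human HepG2 liver cells with stably integrated DRE-driven firefly reporter; series mostly up to about 70 µM; nearly all actives have a fitted effect of over 15% in size.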 An outline of the steps: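 Luminescence (ONE-Glo) from a dioxin-responsive-element luciferase reporter in HG2L7.5c1 HepG2 cells after 24 hr compound exposure at 37C; viability measured by CellTiter-Fluor fluorescence beforehand.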

Assay [3] is described as follows: qHTS assay to identify small molecule that activate the aryl hydrocarbon receptor (AhR) signaling pathway - cell viability counter screen (AID 743086). Note: nearly all actives have a fitted effect of over 45% in size. Note: potency is the fitted concentration of half-maximal effect. Summed up: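 Cytotoxicity counter screen: CellTiter-Fluor signal (30 min, 37 C) in 4000 HepG2 cells/well carrying the DRE-luciferase reporter, following 24 h compound exposure at 37 C.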
The nature of assay [4]: qHTS assay to identify small molecule antagonists of the peroxisome proliferator-activated receptor gamma (PPARg) signaling pathway - cell viability counter screen (AID 743194). Note: nearly all actives have a fitted effect of over 55% in size. Note: potency is the fitted concentration of half-maximal effect. An outline of the steps:
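Viability was measured as CellTiter-Glo luminescence in GeneBLAzer PPARg UAS-bla HEK293H cells. These cells had been exposed 17 h at 37 C to compounds together with rosiglitazone at 50 nM final, with the beta-lactamase readout taken in the same wells.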

A short description of assay [5]: qHTS assay for small molecule agonists of the antioxidant response element (ARE) signaling pathway - cell viability counter screen (AID 743203; calls by dose curve; note: nearly all actives have a fitted effect of over 55% in size; note: potency is the fitted concentration of half-maximal effect). Summed up:
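Measured in the same wells as the beta-lactamase ARE reporter, this read-out is CellTiter-Glo luminescence from HepG2 ARE-bla cells given compounds for 16 hrs.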

Assay [6] is described as follows: qHTS assay for small molecule activators of the heat shock response signaling pathway - cell viability counter screen (AID 743209). Note: nearly all actives have a fitted effect of over 50% in size. Note: potency is the fitted concentration of half-maximal effect. An outline of the steps: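 Same-well multiplex: after 2.5 h room-temperature incubation with LiveBLAzer B/G substrate and fluorescence reading, CellTiter-Glo reagent was added to HSE-bla HeLa cells that had received compound for 5 h at 37 C; luminescence read after 30 min.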

Assay [7] is described as follows: qHTS assay to identify small molecule agonists of the peroxisome proliferator-activated receptor delta (PPARd) signaling pathway - cell viability counter screen (AID 743211). Note: nearly all actives have a fitted effect of over 55% in size. Note: potency is the fitted concentration of half-maximal effect. An outline of the steps:
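Viability was measured as CellTiter-Glo luminescence (30 min, room temperature) in the same wells as the beta-lactamase readout. GeneBLAzer PPARd UAS-bla HEK293H cells received compound after 5 h plating and were incubated 17 h at 37 C.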

The nature of assay [8]: qHTS assay to identify small molecule antagonists of the peroxisome proliferator-activated receptor delta (PPARd) signaling pathway - cell viability counter screen (AID 743213). Note: nearly all actives have a fitted effect of over 50% in size. Note: potency is the fitted concentration of half-maximal effect. An outline of the steps: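 CellTiter-Glo was added to PPARd-bla HEK293H wells following 17 h compound treatment in the presence of 300 nM L165041. Luminescence was recorded after 30 min at room temperature.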

A short description of assay [9]: qHTS assay to identify small molecule agonists of the farnesoid-X-receptor (FXR) signaling pathway - cell viability counter screen (AID 743218). Note: nearly all actives have a fitted effect of over 45% in size. Note: potency is the fitted concentration of half-maximal effect. An outline of the steps: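 Readout: CellTiter-Glo luminescence, 30 min RT, multiplexed after the FXR-bla FRET reading. HEK 293T FXR-UAS-bla cells received compound 5 h post-plating and were incubated 16 h at 37 C.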
The nature of assay [10]: qHTS assay to identify small molecule antagonists of the farnesoid-X-receptor (FXR) signaling pathway - cell viability counter screen (AID 743221; active = well fitted cell-killing curve with a large enough effect in the repeat runs, not every such curve was filed as active; note: nearly all actives have a fitted effect of over 50% in size; note: potency is the fitted concentration of half-maximal effect). Summed up: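 Cytotoxicity counter screen run in the FXR-bla reporter wells: HEK 293T cells exposed to compound with 50 uM (final) chenodeoxycholic acid for 16 h, 37 C, then viability measured by CellTiter-Glo luminescence after 30 min, room temperature.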

Assay [11] can be described thus: qHTS assay for small molecule agonists of the antioxidant response element (ARE) signaling pathway (AID 743202; active = well fitted activation curve with a large enough effect in the signal ratio in the repeat runs, not every such curve was filed as active; the % refers to the signal ratio). An outline of the steps: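 After 16 hours of compound treatment at 37 C, HepG2 cells with a stably integrated ARE-driven beta-lactamase reporter were loaded 2 hours at room temperature with LiveBLAzer B/G FRET substrate and fluorescence intensity measured.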

Assay [12] deals with Peroxisome proliferator-activated receptor gamma (Homo sapiens) (UniProt P37231). Description: qHTS assay to identify small molecule agonists of the peroxisome proliferator-activated receptor gamma (PPARg) signaling pathway (AID 743094; active = well fitted activation curve with a large enough effect in the signal ratio in the repeat runs, not every such curve was filed as active; the % refers to the signal ratio). An outline of the steps:
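Cell-based bla reporter, HEK293H background, PPARg-driven UAS. Pre-incubation 5 h, 37C, 5% CO2. Compound 17 h, 37C. Substrate 1 h RT; fluorescence.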

For assay [13] the target is unchanged. Description: qHTS assay to identify small molecule antagonists of the peroxisome proliferator-activated receptor gamma (PPARg) signaling pathway (AID 743191; calls by dose curve; note: series mostly up to about 63 µM; nearly all actives have a fitted effect of over 30% in size). Summed up:
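Beta-lactamase reporter under UAS control in HEK293H PPARg-bla cells; compound treatment 17 h at 37C. Read-out: fluorescence intensity after 1 h room-temperature incubation with LiveBLAzer B/G FRET substrate.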

Assay [14] is described as follows: qHTS assay for small molecule activators of the heat shock response signaling pathway (AID 743210; active = well fitted activation curve with a large enough effect in the signal ratio in the repeat runs, with a control signal flat, not every such curve was filed as active; the % refers to the signal ratio; note: series mostly up to about 63 µM). An outline of the steps: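 Compound exposure lasted 5 h at 37 C in HeLa cells carrying a heat-shock-element-driven beta-lactamase reporter. Read-out: fluorescence intensity after 2.5 h room-temperature loading with LiveBLAzer B/G FRET substrate.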
Assay [15] addresses Peroxisome proliferator-activated receptor delta (Homo sapiens) (UniProt Q03181). Put plainly: qHTS assay to identify small molecule agonists of the peroxisome proliferator-activated receptor delta (PPARd) signaling pathway (AID 743212; calls by dose curve). Summed up:
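Beta-lactamase reporter readout: a ratiometric FRET signal from the LiveBLAzer substrate after 2 h at room temperature. Compound exposure at 37 °C in PPARδ-bla HEK293H cells driven by an upstream activator sequence.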

The target is the same in assay [16]. Description: qHTS assay to identify small molecule antagonists of the peroxisome proliferator-activated receptor delta (PPARd) signaling pathway (AID 743215; active = well fitted inhibition curve with a large enough effect in the signal ratio in the repeat runs, not every such curve was filed as active; the % refers to the signal ratio;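 note: cells stimulated with agonist L165041 at 300 nM final during compound exposure; series mostly up to about 62 µM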). An outline of the steps: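 Fluorescence from cleaved LiveBLAzer B/G FRET substrate (2 h, room temperature) reports PPARd-driven beta-lactamase in HEK293H UAS-bla cells. Cells had been treated 17 h at 37 C with compound plus 300 nM final L165041.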

For assay [17], the target named is Bile acid receptor (Homo sapiens) (UniProt Q96RI1). Put plainly: qHTS assay to identify small molecule agonists of the farnesoid-X-receptor (FXR) signaling pathway (AID 743220; active = well fitted activation curve with a large enough effect in the signal ratio in the repeat runs, not every such curve was filed as active; the % refers to the signal ratio). Summed up:
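FXR-UAS-bla HEK 293T cells carrying a UAS-driven beta-lactamase reporter were plated for 5 h at 37C/5% CO2, then exposed to DMSO-dissolved Tox21 10K compounds for 16 h at 37C. A LiveBLAzer B/G FRET substrate was loaded for 2 h at room temperature before fluorescence reading.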

Assay [18] addresses Vitamin D3 receptor (Homo sapiens) (UniProt P11473). Description: qHTS assay to identify small molecule agonists of the vitamin D receptor (VDR) signaling pathway (AID 743222; calls by dose curve). Summed up:
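Following 4 h attachment at 37C, VDR-bla cells (2,000 per well) received DMSO-dissolved compounds or controls. After 16 h incubation, LiveBLAzer B/G FRET substrate was added and fluorescence read 2 h later at room temperature.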

For assay [19] the target is unchanged. Put plainly: qHTS assay to identify small molecule antagonists of the vitamin D receptor (VDR) signaling pathway (AID 743223; active = well fitted inhibition curve with a large enough effect in the signal ratio in the repeat runs, not every such curve was filed as active; the % refers to the signal ratio). An outline of the steps:
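Antagonist mode: compound added to VDR-bla cells alongside agonist 1alpha,25-dihydroxyvitamin D3 (3 nM final), incubation 16 h at 37C. Read-out is LiveBLAzer FRET fluorescence, 2 h at room temperature.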
% is set by controls: 0 for no effect and ±100 for the full control effect.

Vitamin D3 receptor (Homo sapiens), sequence (P11473 whole entry, looked up): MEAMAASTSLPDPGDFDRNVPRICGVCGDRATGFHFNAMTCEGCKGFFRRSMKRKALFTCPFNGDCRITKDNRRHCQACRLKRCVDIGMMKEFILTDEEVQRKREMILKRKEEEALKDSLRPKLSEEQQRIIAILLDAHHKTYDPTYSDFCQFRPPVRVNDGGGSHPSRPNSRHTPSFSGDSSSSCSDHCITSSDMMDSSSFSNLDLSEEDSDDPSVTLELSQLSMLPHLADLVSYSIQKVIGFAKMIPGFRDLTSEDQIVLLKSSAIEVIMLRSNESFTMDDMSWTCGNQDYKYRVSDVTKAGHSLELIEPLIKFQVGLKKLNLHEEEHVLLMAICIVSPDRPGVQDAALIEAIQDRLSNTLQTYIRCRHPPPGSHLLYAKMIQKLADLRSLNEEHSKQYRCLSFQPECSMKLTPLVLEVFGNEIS
Aryl hydrocarbon receptor (Homo sapiens), sequence (P35869 whole entry, looked up): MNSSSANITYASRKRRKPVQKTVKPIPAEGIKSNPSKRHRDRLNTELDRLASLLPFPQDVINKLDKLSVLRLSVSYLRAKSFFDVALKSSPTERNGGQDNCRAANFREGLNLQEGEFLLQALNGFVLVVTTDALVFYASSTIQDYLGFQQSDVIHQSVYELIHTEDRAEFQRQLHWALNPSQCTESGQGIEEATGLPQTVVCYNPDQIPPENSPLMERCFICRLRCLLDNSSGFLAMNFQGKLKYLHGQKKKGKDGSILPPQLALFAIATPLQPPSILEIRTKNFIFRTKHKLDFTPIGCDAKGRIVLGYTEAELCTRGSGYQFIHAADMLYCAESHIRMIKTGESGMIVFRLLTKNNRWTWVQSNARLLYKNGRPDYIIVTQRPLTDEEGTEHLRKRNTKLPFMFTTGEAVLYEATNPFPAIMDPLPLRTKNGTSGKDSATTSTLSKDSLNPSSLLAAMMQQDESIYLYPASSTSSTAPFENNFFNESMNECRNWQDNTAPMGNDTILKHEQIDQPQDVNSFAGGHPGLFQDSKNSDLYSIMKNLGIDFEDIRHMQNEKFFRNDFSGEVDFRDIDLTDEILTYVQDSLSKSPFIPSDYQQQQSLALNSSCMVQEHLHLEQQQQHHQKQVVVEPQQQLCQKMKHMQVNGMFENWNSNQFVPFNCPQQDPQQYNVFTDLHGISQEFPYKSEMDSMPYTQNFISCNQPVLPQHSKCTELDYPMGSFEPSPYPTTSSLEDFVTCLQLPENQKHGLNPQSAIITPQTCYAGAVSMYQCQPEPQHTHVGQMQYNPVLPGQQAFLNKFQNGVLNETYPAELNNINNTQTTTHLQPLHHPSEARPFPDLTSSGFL
Peroxisome proliferator-activated receptor delta (Homo sapiens), sequence (Q03181 whole entry, looked up): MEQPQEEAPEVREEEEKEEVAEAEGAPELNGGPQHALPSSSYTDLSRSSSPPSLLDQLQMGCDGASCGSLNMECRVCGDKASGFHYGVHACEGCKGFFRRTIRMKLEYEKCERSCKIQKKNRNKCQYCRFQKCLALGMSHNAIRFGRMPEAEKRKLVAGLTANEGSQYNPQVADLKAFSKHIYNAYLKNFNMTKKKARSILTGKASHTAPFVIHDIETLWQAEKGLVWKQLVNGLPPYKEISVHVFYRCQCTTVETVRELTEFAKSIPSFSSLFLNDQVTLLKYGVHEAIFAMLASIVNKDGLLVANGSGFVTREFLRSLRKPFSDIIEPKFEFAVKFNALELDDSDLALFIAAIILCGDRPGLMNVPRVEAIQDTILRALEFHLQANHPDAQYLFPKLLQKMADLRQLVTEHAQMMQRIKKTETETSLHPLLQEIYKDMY
Peroxisome proliferator-activated receptor gamma (Homo sapiens), sequence (P37231 whole entry, looked up): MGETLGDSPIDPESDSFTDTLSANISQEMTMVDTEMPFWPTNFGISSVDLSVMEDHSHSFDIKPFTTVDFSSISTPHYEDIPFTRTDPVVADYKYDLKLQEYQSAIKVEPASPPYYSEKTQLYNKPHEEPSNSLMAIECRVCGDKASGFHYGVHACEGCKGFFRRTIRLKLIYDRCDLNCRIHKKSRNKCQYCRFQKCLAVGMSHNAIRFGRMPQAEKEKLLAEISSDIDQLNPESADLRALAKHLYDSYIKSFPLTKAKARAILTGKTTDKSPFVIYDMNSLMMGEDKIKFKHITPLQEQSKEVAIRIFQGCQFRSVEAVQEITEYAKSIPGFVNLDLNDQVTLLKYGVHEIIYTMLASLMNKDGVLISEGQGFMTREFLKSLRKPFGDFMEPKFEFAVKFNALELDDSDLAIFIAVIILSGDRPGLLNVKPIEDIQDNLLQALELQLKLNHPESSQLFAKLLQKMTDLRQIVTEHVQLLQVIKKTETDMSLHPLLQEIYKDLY
Bile acid receptor (Homo sapiens), sequence (Q96RI1 whole entry, looked up): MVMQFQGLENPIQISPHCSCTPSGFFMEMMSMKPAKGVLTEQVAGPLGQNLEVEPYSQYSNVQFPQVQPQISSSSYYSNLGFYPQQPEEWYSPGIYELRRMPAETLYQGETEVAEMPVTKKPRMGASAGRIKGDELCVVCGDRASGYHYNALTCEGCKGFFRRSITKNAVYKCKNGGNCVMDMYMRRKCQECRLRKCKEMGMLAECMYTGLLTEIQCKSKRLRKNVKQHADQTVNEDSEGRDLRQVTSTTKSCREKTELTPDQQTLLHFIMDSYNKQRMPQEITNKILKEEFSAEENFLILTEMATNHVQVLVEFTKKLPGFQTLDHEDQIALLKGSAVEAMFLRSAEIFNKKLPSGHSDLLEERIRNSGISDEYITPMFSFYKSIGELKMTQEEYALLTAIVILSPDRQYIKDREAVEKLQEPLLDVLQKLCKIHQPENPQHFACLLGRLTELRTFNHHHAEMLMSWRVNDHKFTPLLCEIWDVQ

In the case of `O=C1OC2(c3ccccc31)c1cc(Br)c(O)c(Br)c1Oc1c2cc(Br)c(O)c1Br`, the Potency in [1] is 9.44 µM (active) and 2.2 µM (active) and 4.45 µM (active); in assay [3], 10.6 µM (active) and 2.77 µM (active) and 6.28 µM (active). Further, the Potency result in assay [2], in [4], in assay [5], in assay [6], in assay [7] and in [8] was “inactive” in each case. Besides, the Potency entry in assay [9] and in assay [10] was “inactive” each time.
For the compound `CC(=O)Nc1c(I)c(NC(C)=O)c(I)c(C(=O)O)c1I`, the Potency entry in [3], in assay [4], in assay [11], in [5], in [6] and in assay [7] was “inactive” each time. Moreover, the Potency result in [8], in [9] and in assay [10] was “inactive” each time.
`CN(C)C(=O)Nc1ccc(Cl)c(Cl)c1`: the Potency entry in assay [1], in assay [3], in [12], in assay [13], in assay [4] and in assay [11] was “inactive” throughout. Moreover, the Potency result in [5], in assay [6], in [7], in assay [15], in assay [8] and in [16] was “inactive” each time. Besides, the Potency result in assay [9] and in [10] was “inactive” throughout. Moreover, the call in assay [14] was inactive.
For the compound `Nc1ccc2c(c1)CN1C(=O)c3ccccc3C1=N2`, the Potency entry in assay [4], in assay [5], in assay [6], in assay [7] and in assay [9] was “inactive” in each case. For the same compound, the compound was called inactive in assay [14] and in [17].
As to `COc1ccc2cc(S(=O)(=O)N[C@H](CC(=O)N[C@H](Cc3ccc(CN4[C@H](C)CCC[C@@H]4C)cc3)C(=O)N(C)C(C)C)c3ccc4c(c3)OCO4)ccc2c1`, the Potency was 46 µM (active) in [1]; 23 µM (active) in [3]; 46.3 µM (active) in assay [4]; 18.3 µM (active) in [5]; 14.7 µM (active) in assay [7]; 29.2 µM (active) in assay [8]. The results for the Potency in assay [9] and in [10] were 26.1 µM (active) and 52 µM (active), respectively. Besides, the Potency entry in assay [2], in assay [6] and in assay [18] was “inactive” each time. For the same compound, the call in [14] and in assay [17] was inactive.
Turning to `CC/C(=C(\c1ccccc1)c1ccc(OCCN(C)C)cc1)c1ccccc1`, the Potency is 27.3 µM (active) [middle of 5 runs] in assay [1]; “inactive and 61.6 µM (active)” in [3]; 19.5 µM (active) and 27.3 µM (active) and 26.6 µM (active) in [5]; “inactive and 35 µM (active) and 43.6 µM (active)” in [6]; 54.9 µM (active) and 17.5 µM (active) in assay [8]; “inactive and 49.4 µM (active) and 54.9 µM (active)” in assay [10]. In addition, the Potency result in assay [2] is “inactive”. Further, in assay [14], the compound was classed as inactive.
As for `COc1ccc(OC(F)(F)F)cc1CN[C@H]1CCCN[C@H]1c1ccccc1`, the Potency entry in assay [1], in assay [2], in assay [4], in [6] and in [18] was “inactive” in each case. For the same compound, the Potency in assay [3] is 54.5 µM (active); in assay [5] it was 27.3 µM (active); in assay [7] it was 43.6 µM (active); in assay [8] it was 43.6 µM (active); in [9], 43.6 µM (active). Also, in assay [14], the outcome was inactive.
In the case of `COc1ccc(C(Cl)=C(c2ccc(OC)cc2)c2ccc(OC)cc2)cc1`, the Potency entry in assay [1], in assay [2], in assay [3], in [4], in assay [5] and in [6] was “inactive” throughout. The Potency entry in [7], in assay [15], in assay [8], in [16], in assay [9] and in [10] was “inactive” throughout. The Potency entry in assay [18] and in assay [19] was “inactive” throughout. In [14], the compound was called inactive.
